Measured values reported in paper PMC4336329 (PLoS ONE, 2015).
The campaign covered roughly 310,000 compounds. About 14,000 (4.5%) showed an effect of 50% or more. Effects have a minus sign here. The full list was thinned out, with strong results kept by preference.

target: human ether-à-go-go-related gene (hERG) potassium channel (human, UniProt Q12809); experiment: primary screen, population patch clamp on CHO cells stably expressing hERG; higher = less effect of the substance
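Further: peak tail current of the secondary pulse compared with the same well before compound.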

Sequence of human ether-à-go-go-related gene (hERG) potassium channel (Q12809 whole entry, looked up): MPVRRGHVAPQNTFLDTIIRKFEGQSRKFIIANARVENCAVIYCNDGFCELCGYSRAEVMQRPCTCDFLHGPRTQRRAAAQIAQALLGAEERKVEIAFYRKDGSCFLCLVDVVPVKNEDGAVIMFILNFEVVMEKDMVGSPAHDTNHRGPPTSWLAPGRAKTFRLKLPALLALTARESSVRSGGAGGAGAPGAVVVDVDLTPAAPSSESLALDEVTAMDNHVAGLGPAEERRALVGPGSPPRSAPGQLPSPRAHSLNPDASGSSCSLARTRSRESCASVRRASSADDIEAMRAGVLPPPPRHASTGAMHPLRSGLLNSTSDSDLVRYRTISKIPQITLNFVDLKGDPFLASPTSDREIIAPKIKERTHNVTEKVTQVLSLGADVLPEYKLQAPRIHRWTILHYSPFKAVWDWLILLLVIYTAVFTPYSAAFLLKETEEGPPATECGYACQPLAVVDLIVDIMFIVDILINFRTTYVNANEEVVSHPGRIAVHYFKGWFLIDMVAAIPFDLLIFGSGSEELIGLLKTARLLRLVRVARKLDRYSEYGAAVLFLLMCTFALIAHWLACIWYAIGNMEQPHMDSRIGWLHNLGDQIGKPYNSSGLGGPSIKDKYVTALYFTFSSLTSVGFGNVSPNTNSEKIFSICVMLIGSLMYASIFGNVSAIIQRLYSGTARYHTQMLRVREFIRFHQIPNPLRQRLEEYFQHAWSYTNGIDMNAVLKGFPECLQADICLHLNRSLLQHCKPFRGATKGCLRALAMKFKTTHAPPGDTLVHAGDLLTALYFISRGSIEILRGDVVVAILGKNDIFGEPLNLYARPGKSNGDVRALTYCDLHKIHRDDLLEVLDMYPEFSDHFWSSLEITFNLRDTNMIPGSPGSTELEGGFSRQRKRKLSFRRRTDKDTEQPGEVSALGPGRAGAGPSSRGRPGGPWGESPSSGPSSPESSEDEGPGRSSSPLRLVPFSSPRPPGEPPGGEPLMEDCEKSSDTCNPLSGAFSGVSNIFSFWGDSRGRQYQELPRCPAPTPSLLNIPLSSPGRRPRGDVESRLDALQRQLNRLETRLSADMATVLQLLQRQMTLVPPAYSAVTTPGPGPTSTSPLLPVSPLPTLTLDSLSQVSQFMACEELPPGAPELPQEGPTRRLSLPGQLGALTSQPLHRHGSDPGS

Compound	hERG current change (%, negative = inhibition) at 10uM [%]
COCC(=O)N1CCC(Oc2ccc(C(=O)N(C)CCCC3CCCC3)cc2)CC1	-26.9
COC(=O)C1CC(=O)N(Cc2ccccc2)C1 (centres unmarked)	23.4
COCCNC(=O)/C(C#N)=C/c1c(N2CCN(c3ccccc3)CC2)nc2ccccn2c1=O	-20.7
CCOc1ccc(CN2CCSCC2)cc1	2.36
Cc1cccc(N2CCN(C(=O)CCCSc3nc4ccccc4[nH]3)CC2)c1C	-17.4
Cc1ccc(/C=N/N2CCN(c3ccccn3)CC2)cc1	2.68
Cc1ccc(CN2CCN(Cc3ccncc3)CC2CCO)o1 (centres unmarked)	-8.3
COc1cccc(CC2(CO)CCCN(Cc3cn[nH]c3-c3ccc(F)cc3)C2)c1 (centres unmarked)	6.58
CN1C(=O)c2ccc(NC(=O)c3c(F)c(F)c(F)c(F)c3F)cc2C1=O	18.3
Cc1cc(/C=C(/C#N)C(=O)Nc2ccccc2)c(C)n1-c1cccnc1	-28.5
Cc1ccc2[nH]c(=O)c(CN(CCCN(C)C)C(=O)Nc3ccc(Cl)cc3)cc2c1	-66.1
COc1cccc(-c2cc(C(=O)N/N=C/c3ccco3)c3ccccc3n2)c1	-2.76
O.O=C1NC2(O)C(=O)c3ccccc3C2(O)N1 (centres unmarked)	11
CSc1ccccc1C(=O)N1CCC2(CC1)CC(=O)c1ccccc1O2	-61
COC(=O)c1cc(Br)c(=O)n(-c2ccc(OC)cc2)c1	-0.31
CCN1CCSc2ccc(C(=O)NCc3ccccc3F)cc21	-20.8
CCCCN1CCNC[C@@H]1Cc1ccc(O)cc1	16
OC(CNCc1ccc2c(c1)OCO2)COc1ccccc1 (centres unmarked)	-5.74
CCCCNC(=S)NNC(=O)c1cc(-c2cccnc2)nc2ccccc12	-7.41

Compound	hERG current change (%, negative = inhibition) at 10uM [%]
CCCN1CCC(NC(=O)Nc2cc(Cl)ccc2OC)CC1	-19.1
Cc1ccc(Cl)cc1NC(=O)COC(=O)C1CC1	-5.31
CCOC(=O)N1CCN(C(=O)c2ccc(NS(=O)(=O)c3ccc(F)cc3)cc2)CC1	-1.81
COCCNC(=O)CN(c1cccc(OC)c1)S(=O)(=O)c1ccc(C)cc1	-12.2
O=C(Nc1ccc2c(c1)OCCO2)c1cc(-c2ccccc2)nc2ccccc12	9.23
CNC(=O)Nc1ccc(Cl)cc1	7.56
CN(CC(=O)Nc1cccc2ccccc12)c1ccc(S(=O)(=O)N2CCOCC2)cn1	11.8
CCOC(=O)N1CCN(c2ncc(C(F)(F)F)cc2Cl)CC1	21.4
Cl.N=c1sccn1CC(=O)Nc1ccc(S(N)(=O)=O)cc1	18.2
O=C(c1ccc(F)cc1)n1c(=S)nc2ccccn21	-1.25
CSc1ncc(F)c(N(CCO)CCO)n1	10.5
CCOc1ccc(C(=O)CCC(=O)N(CC)CC(=O)NCc2ccc(Cl)cc2)cc1	-70.3
O=C(CCCc1c[nH]c2ccccc12)Nc1ncccc1O	14.7
Cc1ccc2nc(=O)c(NNc3ccccc3)cnc2c1	15.6
CCC(C(=O)NC1CC1)n1nc(C)c2c(C)n(-c3ccc(C)cc3)nc2c1=O (centres unmarked)	-62
CSc1ccc(NC(=O)CC(C)=O)cc1	-21.3
CCOc1ccc(CC2NCCc3cc(OCC)c(OCC)cc32)cc1OCC (centres unmarked)	-13.3
COc1cc(NC(=O)C(C)Oc2ccccc2)cc(OC)c1 (centres unmarked)	-2.9
CCOc1ccccc1CN1CCN(C2CCC2)CC1CCO (centres unmarked)	27.4

Compound	hERG current change (%, negative = inhibition) at 10uM [%]
Cc1ccc(-c2csc(NC(=O)CSc3nc4ccccc4c(=O)n3CCCN(C)C)n2)cc1	-35.2
CC1(c2nnc(-c3ccncc3)o2)CC(c2c(Cl)cccc2Cl)=NO1 (centres unmarked)	-69.8
COc1ccc2nc(/C=N/NC(=O)[C@H](C)NC(=O)OC(C)(C)C)ccc2c1	-7.25
Cc1ccc(/C=N/NC(=O)CN2CCN(S(=O)(=O)c3ccc(Br)cc3)CC2)s1	-58.9
c1ccc(-c2ccc(-c3ccncn3)cc2)cc1	23.6
COc1ccc(OCC(=O)N2c3ccc(C)cc3C3CN(C)CCC32)cc1 (centres unmarked)	-5.12
CCN(CC(=O)Nc1ccc2c(c1)OCCO2)Cc1cc(=O)n2ccsc2n1	3.88
Cc1cc(OCCN2CCCC2)ccc1[N+](=O)[O-].O=C(O)C(=O)O	-9.82
CN1CCN(CCc2nc3cc(NC(=O)COc4ccc([N+](=O)[O-])cc4)ccc3n2C)CC1	16.1
Cc1cc(C)cc(N(CC(=O)Nc2cc(C)ccc2C)S(=O)(=O)c2c(C)[nH]c(=O)[nH]c2=O)c1	5.03
CC(=O)Nc1ccc(OCC(O)CN2CCN(c3ccc(Cl)cc3)CC2)cc1 (centres unmarked)	-52.7
COc1ccc(OCC(=O)NCC(c2ccc(OC)cc2)N2CCCCC2)cc1 (centres unmarked)	-33.1
CSc1nnc2c3cc(C)ccc3n(Cc3ccccc3)c2n1	2.55
S=C(c1ccc(-c2cccc(Cl)c2)o1)N1CCOCC1	2.46
CC(NCCO)C(=O)C12CC3CC(CC(C3)C1)C2.Cl (centres unmarked)	13.1
O=C(Nc1cccc(Cl)c1Cl)c1ccccc1OCC(=O)N1CCOCC1	-13.5
CC1CCCN(C(=S)Nc2ccc3nc4n(c(=O)c3c2)CCCCC4)C1 (centres unmarked)	-66.1
CC(C)CNS(=O)(=O)c1ccc(CCC(=O)N2CCCC2)cc1	24.4
